Assay outcomes deposited in PubChem by National Center for Advancing Translational Sciences (NCATS).
D3 ag: agonists of human D3 dopamine receptor; P35462; D3R DiscoveRx beta-arrestin cells, luminescence, 90 min; max activation, %; 410,000 compounds, 0.58% hits; AID 652048; in the data active = max activation above about 30%; note: 0% is about no effect
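Cells at 1500/well, incubated overnight, then treated with pinned compounds (dopamine as control) for 90 min at 37 degrees C. DiscoveRx reagent added for 30 - 60 minutes at room temperature; luminescence read.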
D1 potentiator: enhances dopamine response at the human D1 receptor; potentiation, % at 10 µM; HEK293 TREx D1 cells, calcium flux, dopamine EC20 potentiation; 360,000 compounds, 0.036% hits; in the data active = potentiation above about 30%; note: 0% is about no effect
Target sequence (P21728 whole entry, looked up): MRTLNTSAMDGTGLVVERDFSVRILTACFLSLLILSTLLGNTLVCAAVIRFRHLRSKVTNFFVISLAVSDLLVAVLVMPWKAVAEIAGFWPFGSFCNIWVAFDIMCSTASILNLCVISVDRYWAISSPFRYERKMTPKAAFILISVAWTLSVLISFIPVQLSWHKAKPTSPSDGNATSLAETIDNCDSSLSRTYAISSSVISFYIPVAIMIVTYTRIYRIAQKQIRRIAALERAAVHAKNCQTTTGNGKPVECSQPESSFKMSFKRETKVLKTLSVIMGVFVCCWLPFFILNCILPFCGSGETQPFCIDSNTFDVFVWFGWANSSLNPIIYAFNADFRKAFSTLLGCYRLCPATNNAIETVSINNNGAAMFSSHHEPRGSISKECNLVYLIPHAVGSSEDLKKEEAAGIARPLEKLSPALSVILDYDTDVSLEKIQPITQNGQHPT
D1 ag: activates the human D1 dopamine receptor; activation, % at 2 µM; HEK293 T-REx D1 cells, calcium flux, agonist mode; AID 504660; 360,000 compounds, 1% hits; P21728; in the data active = activation above about 30%; note: 0% is about no effect
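Agonism was scored from calcium flux recorded over 180 s (1 read/s) after pintool compound addition, following a 10-cycle baseline. Cells were inducible force-coupled HEK293 TREx D1, plated overnight at 30 C and loaded with no-wash calcium dye.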
D1 antag: human D1 dopamine receptor antagonism; P21728; HEK293 TREx D1 cells, calcium flux, dopamine EC80; hits give low values; activity change, negative = inhibition, % at 10 µM; 360,000 compounds, 3.2% hits; in the data active = activity change below about -30%; note: % is set by controls: 0 for no effect and ±100 for the full control effect
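HEK293 T-REx cells expressing inducible, force-coupled D1 receptor; no-wash Ca dye, 30–90 min RT. Cmpd → 180 s read at 1 Hz → EC80 DA → 180 s read.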
D3 antag: blocks the human D3 dopamine receptor | P35462 | D3R cells, DiscoveRx beta-arrestin luminescence, antagonist mode; hits give low values | max response, negative = inhibition, % | 360,000 compounds, 2.5% hits; in the data active = max response below about -50%; inconclusive = no clear call, values can overlap the other calls; note: % is set by controls: 0 for no effect and ±100 for the full control effect
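Cells plated overnight at 1500 cells/well, then exposed to library compounds with dopamine controls for 90 minutes at 37 degrees C. DiscoveRx reagent added for 30–60 minutes at room temperature; luminescence read, quantitative HTS format.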
* marks the source's active call; other numbers are inactive results; ? = inconclusive; / = not tested or not shown. Compounds with a hit are over-represented: about 6% of the library has one in this group of screens.

SMILES	D3 ag	D1 potentiator	D1 ag	D1 antag	D3 antag
Cc1ccc2[nH]c(=O)c(CN(CCCO)S(=O)(=O)c3cccc4nsnc34)cc2c1	9	-5	1	25	-145*
CSCC[C@H](NC(=O)c1ccc(Cl)c([N+](=O)[O-])c1)c1nc2ccccc2[nH]1	-30	-6	6	-29	-95*
COC(=O)C1=NN(C(=O)c2ccc(Cl)cc2)C(O)(c2ccccc2)C1 (configuration not stated)	-25	-4	30*	3	?
Cc1cc(C(=O)NC2CCCc3c2cnn3-c2ccc(C(C)(C)C)cc2)nn1C (configuration not stated)	4	5	4	-35*	14
O=C(NCc1ccccc1)c1c(Cl)nc(Cl)c(Cl)c1Cl	-1	-10	0	-42*	?
COc1ccc(Br)cc1/C=C/C(=O)Nc1ccc(C)cc1	-32	-1	3	8	-75*
Cc1cccc(NC(=O)c2cnc3sccn3c2=O)c1	-1	-6	2	19	2
Cc1nc2ccccc2n1C1CCN(CC(=O)NCc2ccc(F)cc2)CC1	-1	-1	1	-43*	-20
COc1ccc(OC)c(Nc2nc3ccccc3n3c(C)nnc23)c1	2	-1	1	4	/
COc1cccc(NC(=O)/C(C#N)=C/c2c(C)n(Cc3ccccc3)c3ccccc23)c1	-1	-1	20	-1	/
CCn1c(=O)c(C(=O)NNC(=O)c2ccccc2F)c(O)c2ccccc21	-2	-1	83*	-42*	-3
CNc1ccc(-c2cccc([N+](=O)[O-])c2)cn1	-8	/	/	/	-59*
O=C(NC1=C(Nc2ccc(Cl)cc2)C(=O)c2ccccc2C1=O)c1ccccc1	2	3	0	14	-30
COc1ccc(F)cc1C(=O)C1CCCN(Cc2c[nH]c3ccccc23)C1 (configuration not stated)	-12	-4	47*	-43*	-107*
COc1ccc(NC(=O)CSC2=Nc3ccccc3C3=NC(CCC(=O)NCc4ccco4)C(=O)N23)cc1 (configuration not stated)	8	8	3	45	/
Cc1cc(=O)[nH]c(N=N/C(=N/Nc2ccc(O)cc2)c2ccccc2)n1	2	-1	0	/	-101*
Cc1oc(-c2ccccc2Cl)nc1CS(=O)CC(=O)N1CCN(c2cccc(C(F)(F)F)c2)CC1 (configuration not stated)	-4	-7	8	-1	/
CC(Sc1nnc(-c2ccc(Cl)cc2Cl)n1Cc1ccccc1)C(=O)Nc1nccs1 (configuration not stated)	1	2	0	-46*	11
O=C(COC(=O)c1cccc(S(=O)(=O)N2CCN(c3ccc(F)cc3)CC2)c1)NCC1CCCO1 (configuration not stated)	0	-8	8	-5	9
C#CCOCCOCCOCCNc1nc(N2CCN(C(=O)Cn3cc(CCO)nn3)CC2)nc(N2CCN(C(=O)[C@H](Cc3ccc(O)cc3)n3cc(CCO)nn3)CC2)n1	47*	/	/	/	?
CCOc1ccc(NC(=O)N2CCC(N3CCCCC3)CC2)cc1	-5	-2	0	-1	/
CC1(c2cccc(Br)c2)NC(=O)N(CC(=O)Nc2ccc(S(N)(=O)=O)cc2)C1=O (configuration not stated)	7	-8	6	0	-15
CCCCN1C(=O)C(CC(=O)NC2CCCC2)CC(C(=O)N2CCOCC2)=C1C (configuration not stated)	-2	/	/	/	1
O=S(=O)(c1ccccc1)n1nc(-c2ccco2)nc1NCc1ccccc1	4	1	5	-4	/
O=S(=O)(c1cccs1)N1CCCc2cccc(O)c21	-3	-3	4	-4	-73*
SMILES	D3 ag	D1 potentiator	D1 ag	D1 antag	D3 antag
COc1ccc(/C=N/NC(=O)c2nc(-c3ccccc3)n(-c3ccccc3)n2)cc1	-8	4	1	7	-5
Cc1cc2oc(C(=O)Nc3c(C)n(C)n(-c4ccccc4)c3=O)cc(=O)c2cc1C	11	1	0	-5	/
COc1ccccc1N1CCN(C(CNC(=O)C2CCCCC2)c2cccnc2)CC1 (configuration not stated)	-14	0	4	1	-71*
COc1ccccc1N1CCN(C2CCN(C(=O)c3cccs3)CC2)CC1	-17	4	-2	6	-63*
CCc1ccccc1N1C(=O)N(CC(=O)c2ccc(Cl)cc2)c2ccccc2S1(=O)=O	-10	-5	14	-1	/
CC(=O)N1CCc2cc(S(=O)(=O)NC(CC(C)C)C(=O)Nc3ccc(C(C)C)cc3)ccc21 (configuration not stated)	3	5	5	-20	/
O=C(Cc1ccccc1)NNC(=O)c1ccc(NC(=O)c2ccccc2)cc1	-2	4	4	-11	13
CCOC(=O)CC(NC(=O)c1cc2cc(Cl)ccc2oc1=O)c1ccc(C)cc1 (configuration not stated)	9	-3	2	-1	/
COC(=O)c1ccc(CN2CCCC(C(=O)c3ccccc3OC)C2)cc1 (configuration not stated)	-25	-3	8	1	-51*
COc1ccc(S(=O)(=O)Nc2cccc(-c3ccc(N4CCCC4)nn3)c2)cc1F	1	-1	4	-23	/
CCc1ccc(C=C2SC(=S)N(CCCC(=O)Nc3ccc(C(=O)O)cc3)C2=O)cc1	5	/	/	/	-19
CNC(=S)NNC(=O)CCn1nc(C)c(Br)c1C	-23	-4	2	3	?
COc1cc2oc(=O)c(CC(=O)NCCc3ccccc3)c(C)c2cc1Cl	4	0	6	-3	/
C#CCNC(=O)C1=C[C@H](C2CCCCC2)C[C@H](OCc2ccc(CO)cc2)O1	8	-4	9	-35*	15
CCN(CC)c1nc2c(c(=O)[nH]c(=O)n2C)n1CCOc1ccccc1	6	35*	7	5	7
OC1(c2cccc(C(F)(F)F)c2)CCN(Cc2nnnn2Cc2ccccc2)CC1	6	-3	1	0	5
C=CCn1c(O)c(N=Nc2ccccc2O)c2ccccc21	-10	-3	41*	1	0
COc1ccc(CCC(=O)Nc2ccc(OC)c(S(=O)(=O)N3CCCCC3)c2)cc1OC	0	-5	-1	3	11
O=C1CC(c2ccccc2)Cc2[nH]c(=O)c(-c3nc(-c4cccc(Cl)c4)cs3)cc21 (configuration not stated)	0	-1	2	-6	/
O=C(Nc1cccc(F)c1)c1c(F)c(F)c(F)c(F)c1F	3	-5	18	-36*	7
Cc1oncc1C(=O)Nc1ccc2ccccc2c1	2	-5	4	13	0
COc1ccc(CCn2c(C(C)C)nc3c(c(=O)c4ccccc4n3C)c2=O)cc1	7	-5	140*	-16	29
CC(=O)Nc1ccc(NC(=O)CN2CCN(c3cccc(C(F)(F)F)c3)CC2)cc1	-17	9	7	-2	-80*
COCCN(Cc1nc2ccccc2c(=O)[nH]1)C(=O)c1cccc(S(=O)(=O)N2CCCC2)c1	-2	0	2	-55*	-10
Cc1onc(-c2c(F)cccc2Cl)c1C(=O)c1ccc(F)cc1	-6	0	8	-55*	0
Cc1ccc(CCNC(=O)C2CCCN(S(=O)(=O)c3ccc4c(c3)oc(=O)n4C)C2)cc1 (configuration not stated)	2	1	-1	-6	/
